Screens as filed in PubChem.
Most compounds without a hit are left out; they make up all but 4.8% or so of the library.
hgDAF12 agonist – activates the H. glycines DAF-12 receptor ligand-binding domain; AID 687014; 370,000 tested, 1.8% active; activation, % at 6.8 µM; HEK293 GAL4-hgDAF12 UAS-luciferase reporter, agonist luminescence; normalized to butyrate control;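 active = activation above a cutoff set at the mean of all screened compounds plus 3 SD, cut at about 10% in these data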
hcDAF-12 act – activators of H. contortus DAF-12 nuclear receptor; 370,000 tested, 1.4% active; AID 652067; HEK293 hcDAF-12 lit1-tk-luc reporter, luminescence; 0% DMSO, 100% Δ7-dafachronic acid; activation, % at 6.8 µM;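 active = activation above the mean of all tested compounds plus 3 SD, cut at about 5.5% in these data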
SMARCA2 activ – increases SMARCA2 function in MMTV reporter cells | MG213 cells, MMTV-luciferase reporter, dexamethasone, overnight | activation, % at 9.1 µM | 370,000 tested, 1% active | AID 652017; in the data active = activation above about 7.8%
DAX1 inh-1 – inhibitors of human orphan nuclear receptor DAX1 (NR0B1); P51843; HEK293 Gal4-DAX1 luciferase reporter, luminescence; inhibition, % at 6.75 µM; 340,000 tested, 0.99% active; AID 504766;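 active = inhibition above the mean over all tested compounds plus 3 SD, cut at about 4.2% in these data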;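 note: inhibition shows as a rise in luminescence from relieved DAX1 repression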
Target sequence (P51843 207-470 limits assumed): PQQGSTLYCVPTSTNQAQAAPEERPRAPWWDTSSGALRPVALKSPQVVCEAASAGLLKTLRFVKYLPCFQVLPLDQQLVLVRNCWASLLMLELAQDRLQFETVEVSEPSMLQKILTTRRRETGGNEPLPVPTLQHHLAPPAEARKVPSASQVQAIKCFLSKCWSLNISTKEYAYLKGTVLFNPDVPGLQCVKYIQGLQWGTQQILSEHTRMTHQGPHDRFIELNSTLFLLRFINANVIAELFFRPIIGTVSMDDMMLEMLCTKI
ssDAF-12 act – activates DAF-12 receptor from parasite S. stercoralis | HEK293 ssDAF-12/GRIP1 lit1-tk-luc reporter, luminescence; % of 3 µM dafachronic acid response | 370,000 tested, 1% active | activation, % at 6.8 µM;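 active = activation above the mean over all tested compounds plus 3 SD, cut at about 0.9% in these data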
DAX1 inh-2 – blocks DAX1 repression of SF-1 activated StAR promoter. HEK293T StAR-luciferase reporter, SF-1/DAX-1 repression relief. AID 652010. inhibition, % at 6.8 µM. 370,000 tested, 1.1% active;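 active = inhibition above the mean over all tested compounds plus 3 SD, cut at about 3.6% in these data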;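 note: higher inhibition means more luminescence from relief of DAX-1 repression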
Large screens that a line does not name were inactive.

Oc1oc(-c2ccc(Br)cc2)nc1/C=N/c1ccccn1	hgDAF12 agonist 13
CCn1ncc(C(=O)Nc2cc(C)on2)c1C	hgDAF12 agonist 12
COc1ccc(-c2cc(-c3ccccc3)c(-c3ccccc3)nn2)cc1	none (no result: DAX1 inh-1)
C#CCNC(=O)C[C@@H]1C(=O)N(CC=C)/C2=C/CCCCC[C@]21C(=O)OCC	none (no result: DAX1 inh-1)
CCOc1ccc(Cn2nnc(C(=O)NCCc3ccccc3)c2N)cc1	DAX1 inh-1 4.4
O=C(COC(=O)c1c[nH]c2ccccc12)Nc1ccccc1	none
CN(C)CC(O)c1ccc(C=Cc2ccc(Cl)cc2)cc1 (stereo unspecified)	hgDAF12 agonist 12.1, DAX1 inh-1 6.4
CCCC(=O)Nc1nnc(SCC(=O)Nc2ccc3c(c2)OCCO3)s1	ssDAF-12 act 1.5
CCOC(=O)Cc1csc(NC(=O)c2cnc3sc(C)cn3c2=O)n1	hcDAF-12 act 6.3
CCN(Cc1cn(Cc2ccc(C)cc2)nn1)S(=O)(=O)c1ccccc1Br	none (no result: DAX1 inh-1)
COc1ccc(C2=NN(C(C#N)c3ccc(OC)cc3)C(c3ccccc3)C2)cc1 (stereo unspecified)	hgDAF12 agonist 13, hcDAF-12 act 6.4, DAX1 inh-1 5.4
O=C(C1CC(=O)N(C2CCCCC2)C1)N1CCc2ccccc21 (stereo unspecified)	hcDAF-12 act 6.2
O=S1(=O)c2ccc(N3CCCC3)cc2Oc2ccccc2CN1Cc1cn(Cc2cccc(C(F)(F)F)c2)nn1	none (no result: DAX1 inh-1)
Cc1cccc(-c2noc(-c3ccno3)n2)c1	DAX1 inh-1 4.9
COc1ccc(NC(=S)NCc2ccc(F)cc2)c(OC)c1	none
Cc1ccc(C(=O)NNC(=O)c2cccc(C)c2)cc1	hgDAF12 agonist 11
O=C(CSC1CC(=O)N(c2ccc(C(=O)O)cc2)C1=O)Nc1ccc(Cl)cc1 (stereo unspecified)	DAX1 inh-1 6.5
CC1(C2CC2)NC(=O)N(CC(=O)N2CCN(c3ccc(F)cc3)CC2)C1=O (stereo unspecified)	none
Cc1cccc(-n2c(SCC(=O)N(C)C3CCS(=O)(=O)C3)nc3ccccc3c2=O)c1C (stereo unspecified)	none
CC(C)(C)Nc1nc(NCc2cccnc2)nc(N2CCOCC2)n1	DAX1 inh-1 5.9
CCN(CC)C(=O)c1sc2nc(-c3ccc(OC)cc3)cn2c1C	hgDAF12 agonist 13
CC(C)(C)NC(=O)C(Cc1ccccc1)NS(=O)(=O)c1ccc2c(c1)CCC(=O)N2 (stereo unspecified)	none
c1ccc(-c2c[nH]c3cccc(-c4cc5ccccc5o4)c23)cc1	none (no result: DAX1 inh-1)
COc1ccccc1C=NN=Cc1ccccc1OC	ssDAF-12 act 1.1
CCc1ccc(OCC(=O)NC(=S)Nc2ccc(C(C)=O)cc2)c(Br)c1	none
O=C(NCc1ccccc1)[C@@H]1CCCN1C(=O)[C@H]1CCCN1C(=O)c1cccs1	none (no result: DAX1 inh-1)
Cc1nn(-c2ccccc2)c2[nH]c(=O)cc(C(F)F)c12	none
CC1CCCN(C(=S)Nc2ccc(F)cc2)C1 (stereo unspecified)	none
C=CCn1c(=NC(=O)c2cccc(N3C(=O)CCC3=O)c2)sc2cccc(OC)c21	DAX1 inh-1 4.8
N/C(=N\OC(=O)Cc1cccc2ccccc12)c1ccccn1	hcDAF-12 act 5.8
O=c1c2cc3cc(Cl)ccc3nc2ncn1N1CCCCC1	ssDAF-12 act 0.9 (no result: DAX1 inh-1)
CCOC(=O)c1[nH]c(C)c(C(=O)OCc2ccc(C)cc2)c1C	none
COC(=O)C1CCN(C(=O)COC(=O)c2cc(-c3cccs3)nn2-c2ccccc2)CC1	DAX1 inh-1 4.6
C/C(=N/NC(=O)Cc1cccs1)c1cccc([N+](=O)[O-])c1	none (no result: DAX1 inh-1)
COc1ccc(C(=O)C(=O)N2CCN(C(=O)c3ccccc3C(F)(F)F)CC2)cc1OC	none (no result: DAX1 inh-1)
Cc1[nH]c2ccc(-c3nnc(SCC(=O)c4ccc(F)cc4)o3)cc2c1C	SMARCA2 activ 12
O=C1Nc2ccccc2N=C(c2ccc3c(c2)OCO3)C1N(C(=O)c1ccc2ccccc2c1)C1CC1 (stereo unspecified)	hgDAF12 agonist 11, hcDAF-12 act 5.6 (no result: DAX1 inh-1)
O=c1c(C=NCc2ccccc2)c(NCc2ccccc2)nc2ccccn12	DAX1 inh-1 4.5
